Assay results as given in PubChem BioAssay.
Active and inactive are the calls of the source.

Tests used:
[1] = binders of probe aFSTL3 on microarray, primary screen, stem cell growth factor project, biochemical, small-molecule microarray, fluorescence 635/667 (AID 1064); conditions: higher = more signal;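 note: measures binding of the biotinylated anti-FSTL3 antibody to printed compounds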
[2] = binders from COS7 lysate, DM2A8 probe, primary screen, torsin A project, cell lysate, small-molecule microarray, fluorescence 635/667 (AID 1065); conditions: higher = more signal, COS7 lysate expressing mutant human TOR1A
[3] = binders of probe aFGF2 on microarray, primary screen, stem cell growth factor project, biochemical, small-molecule microarray, fluorescence 635/667 (AID 1067); conditions: higher = more signal;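 note: measures binding of biotinylated aFGF2 protein to printed compounds on slides; z-score merges feature fluorescence and signal-to-noise across triplicate slides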
[4] = binders of probe aFGF10 on microarray, primary screen, stem cell growth factor project, biochemical, small-molecule microarray, fluorescence 635/667 (AID 1071); conditions: higher = more signal;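 note: score merges 667 nm spot intensity and signal to noise from triplicate slides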
[5] = molecular target: Neurogenic locus notch homolog protein 2 (Homo sapiens) (UniProt Q04721); assay: Notch2 binders on small-molecule microarrays, primary screen, biochemical, small-molecule microarray, 635 nm fluorescence, stem cell growth factors (AID 1073); conditions: Notch2 binding, higher = more signal
[6] = molecular target: Pro-neuregulin-1, membrane-bound isoform (Homo sapiens) (UniProt Q02297); assay: NRG1 binders on small-molecule microarrays, primary screen, psychiatric disease protein project, biochemical, small-molecule microarray, fluorescence 635/667 (AID 1075); conditions: NRG1 binding, 635 nm fluorescence, higher = more signal;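 note: score combines 667 nm spot fluorescence with signal to noise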
[7] = test system: Neuregulin-1 EGF-like domain; assay: binders of neuregulin-1 EGF-like domain, primary screen, biochemical, small-molecule microarray, 635 nm fluorescence (AID 1081); conditions: small-molecule microarray binding, higher = more signal;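 note: binding of the protein to compounds printed on small-molecule microarray slides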
[8] = FRG1 promoter luciferase signal modulators, primary screen, FRG1 inhibition for FSHD, cell-based, C2C12 myotubes, firefly/Renilla luciferase, luminescence (AID 1084); conditions: higher = more signal, called active from +8 up or from −8 down
[9] = binders of probe aFST on microarray, primary screen, stem cell growth factor project, biochemical, small-molecule microarray, fluorescence 635/667 (AID 1086); conditions: higher = more signal;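 note: score merges 667 nm fluorescence with signal-to-noise of each printed compound spot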
[10] = binders of probe aHhip on microarray, primary screen, stem cell growth factor project, biochemical, small-molecule microarray, fluorescence 635/667 (AID 1087); conditions: higher = more signal;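 note: score merges spot fluorescence at 667nm with spot signal to noise ratio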

Neurogenic locus notch homolog protein 2 (Homo sapiens), sequence (Q04721 whole entry, looked up, canonical isoform): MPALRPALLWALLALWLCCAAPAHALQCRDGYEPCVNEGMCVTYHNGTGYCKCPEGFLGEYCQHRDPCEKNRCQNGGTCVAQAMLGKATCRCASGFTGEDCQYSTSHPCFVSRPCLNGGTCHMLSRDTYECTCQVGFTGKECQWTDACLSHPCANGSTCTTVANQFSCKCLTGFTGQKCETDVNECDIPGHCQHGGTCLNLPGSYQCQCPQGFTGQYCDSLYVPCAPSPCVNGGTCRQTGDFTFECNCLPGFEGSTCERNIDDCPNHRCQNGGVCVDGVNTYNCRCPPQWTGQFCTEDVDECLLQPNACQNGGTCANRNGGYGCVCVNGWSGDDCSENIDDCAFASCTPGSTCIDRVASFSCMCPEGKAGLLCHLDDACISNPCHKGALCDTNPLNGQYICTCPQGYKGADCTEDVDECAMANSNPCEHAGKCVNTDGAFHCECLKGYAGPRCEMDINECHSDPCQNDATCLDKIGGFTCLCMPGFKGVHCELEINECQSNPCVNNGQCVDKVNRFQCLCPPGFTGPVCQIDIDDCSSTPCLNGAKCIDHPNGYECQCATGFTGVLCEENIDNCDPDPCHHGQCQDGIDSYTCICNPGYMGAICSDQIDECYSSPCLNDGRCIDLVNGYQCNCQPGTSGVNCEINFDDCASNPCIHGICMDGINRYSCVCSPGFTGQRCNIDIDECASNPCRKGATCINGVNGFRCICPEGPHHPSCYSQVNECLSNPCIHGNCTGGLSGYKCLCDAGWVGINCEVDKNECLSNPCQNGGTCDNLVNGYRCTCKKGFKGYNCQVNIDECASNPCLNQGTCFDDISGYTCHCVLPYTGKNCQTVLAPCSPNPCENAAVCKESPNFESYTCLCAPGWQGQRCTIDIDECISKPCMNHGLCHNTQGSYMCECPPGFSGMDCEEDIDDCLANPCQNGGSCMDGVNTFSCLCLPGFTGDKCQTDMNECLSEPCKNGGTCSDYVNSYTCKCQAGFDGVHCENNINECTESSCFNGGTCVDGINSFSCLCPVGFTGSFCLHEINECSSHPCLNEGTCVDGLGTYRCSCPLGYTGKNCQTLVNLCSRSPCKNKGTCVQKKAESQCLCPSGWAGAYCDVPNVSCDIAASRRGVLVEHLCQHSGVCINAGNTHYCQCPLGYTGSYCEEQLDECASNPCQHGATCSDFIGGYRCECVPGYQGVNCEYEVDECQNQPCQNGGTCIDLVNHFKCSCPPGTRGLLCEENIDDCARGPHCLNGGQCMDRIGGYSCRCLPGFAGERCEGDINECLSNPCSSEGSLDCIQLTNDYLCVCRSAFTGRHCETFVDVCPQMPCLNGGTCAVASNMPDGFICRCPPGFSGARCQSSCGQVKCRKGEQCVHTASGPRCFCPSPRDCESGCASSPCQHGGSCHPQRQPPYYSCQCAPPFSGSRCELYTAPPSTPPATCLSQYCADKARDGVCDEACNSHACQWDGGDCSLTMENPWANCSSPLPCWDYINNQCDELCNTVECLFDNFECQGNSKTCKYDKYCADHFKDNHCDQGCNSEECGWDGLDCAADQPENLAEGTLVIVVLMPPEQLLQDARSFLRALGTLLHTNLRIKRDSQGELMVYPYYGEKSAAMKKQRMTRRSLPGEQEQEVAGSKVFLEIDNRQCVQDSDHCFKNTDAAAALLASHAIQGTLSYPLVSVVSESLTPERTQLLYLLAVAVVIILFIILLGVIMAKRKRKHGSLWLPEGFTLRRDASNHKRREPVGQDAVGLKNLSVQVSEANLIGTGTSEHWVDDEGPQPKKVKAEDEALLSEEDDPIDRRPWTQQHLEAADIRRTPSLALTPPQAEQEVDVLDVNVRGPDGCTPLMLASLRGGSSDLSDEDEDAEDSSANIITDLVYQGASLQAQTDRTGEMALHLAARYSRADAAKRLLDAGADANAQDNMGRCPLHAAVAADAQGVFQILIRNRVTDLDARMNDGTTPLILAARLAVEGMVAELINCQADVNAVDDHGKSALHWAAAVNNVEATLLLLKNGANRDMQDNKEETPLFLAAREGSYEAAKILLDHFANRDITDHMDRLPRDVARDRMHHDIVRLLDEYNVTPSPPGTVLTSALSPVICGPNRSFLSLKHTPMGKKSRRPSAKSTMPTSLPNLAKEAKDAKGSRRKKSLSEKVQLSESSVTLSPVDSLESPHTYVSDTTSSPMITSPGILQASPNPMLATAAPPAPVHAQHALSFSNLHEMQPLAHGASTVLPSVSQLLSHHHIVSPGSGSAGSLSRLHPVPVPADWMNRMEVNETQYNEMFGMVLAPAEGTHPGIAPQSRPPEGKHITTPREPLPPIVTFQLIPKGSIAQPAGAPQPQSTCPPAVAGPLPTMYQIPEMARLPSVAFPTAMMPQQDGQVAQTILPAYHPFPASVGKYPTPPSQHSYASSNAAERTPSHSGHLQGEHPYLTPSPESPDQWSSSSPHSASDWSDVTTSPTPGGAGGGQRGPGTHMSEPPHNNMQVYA
Pro-neuregulin-1, membrane-bound isoform (Homo sapiens), sequence (Q02297 whole entry, looked up, the tested form may be a part, canonical isoform): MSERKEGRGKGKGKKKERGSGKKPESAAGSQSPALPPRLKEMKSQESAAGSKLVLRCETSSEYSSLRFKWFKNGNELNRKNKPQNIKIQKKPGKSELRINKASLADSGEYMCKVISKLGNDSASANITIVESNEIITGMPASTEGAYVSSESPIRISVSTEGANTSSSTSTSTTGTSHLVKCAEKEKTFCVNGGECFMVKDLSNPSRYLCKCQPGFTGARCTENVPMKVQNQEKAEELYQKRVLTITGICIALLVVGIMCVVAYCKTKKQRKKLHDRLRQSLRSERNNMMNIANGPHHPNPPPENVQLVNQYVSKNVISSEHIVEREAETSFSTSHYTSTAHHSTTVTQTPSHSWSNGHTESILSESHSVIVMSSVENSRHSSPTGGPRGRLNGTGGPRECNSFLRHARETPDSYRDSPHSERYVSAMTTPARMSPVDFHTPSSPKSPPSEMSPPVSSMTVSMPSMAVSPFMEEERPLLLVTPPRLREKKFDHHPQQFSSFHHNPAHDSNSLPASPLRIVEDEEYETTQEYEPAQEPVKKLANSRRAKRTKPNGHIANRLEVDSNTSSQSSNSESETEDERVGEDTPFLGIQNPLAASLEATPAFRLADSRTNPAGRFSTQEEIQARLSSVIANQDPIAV

## COC(=O)[C@@]1(Cc2ccc(OC)cc2)[C@H]2c3cc(C(=O)N4CCCC4)n(CCCNc4ncc(C(F)(F)F)cc4Cl)c3C[C@H]2CN1C(=O)c1ccccc1
[1]
  composite z-score: 0.965
[2]
  composite z-score: 0.103
[3]
  composite z-score: 0.578
[4]
  composite z-score: 0.583
[5]
  composite z-score: 1.7
[6]
  composite z-score: 1.71
[7]
  composite z-score: 0.709
[8]
  z-score: 2.95 (inactive)
[9]
  composite z-score: 2.32
[10]
  composite z-score: 1.31

## CCCC=C(CCC)[C@@H](NC(=O)OCC(C)C)c1ccccc1
[1]
  composite z-score: 1.28
[2]
  composite z-score: -0.122
[3]
  composite z-score: 0.685
[4]
  composite z-score: 0.444
[5]
  composite z-score: 1.33
[6]
  composite z-score: -0.111
[7]
  composite z-score: 0.762
[8]
  z-score: 2.06 (inactive)
[9]
  composite z-score: 2.06
[10]
  composite z-score: 0.152

## [N-]=[N+]=NCc1ccccc1[C@@H]1OC(c2ccc(OCCCO)cc2)=N[C@]1(CCS(=O)(=O)c1ccccc1)C(=O)N1CCOCC1
[1]
  composite z-score: 0.788
[2]
  composite z-score: 1.17
[3]
  composite z-score: 0.0332
[4]
  composite z-score: 0.89
[5]
  composite z-score: 1.64
[6]
  composite z-score: 1.48
[7]
  composite z-score: 1.29
[8]
  z-score: 0.291 (inactive)
[9]
  composite z-score: 1.25
[10]
  composite z-score: -0.0296

## OCC1C=C(/C=C/c2ccccc2)CN1Cc1ccccc1Br (stereo not given)
[1]
  composite z-score: -0.337
[2]
  composite z-score: 0.422
[3]
  composite z-score: 0.0619
[4]
  composite z-score: 0.979
[5]
  composite z-score: 1.42
[6]
  composite z-score: 0.808
[7]
  composite z-score: 0.331
[8]
  z-score: -1.8 (inactive)
[9]
  composite z-score: 0.379
[10]
  composite z-score: -0.136

## COCCOC(=O)N1C(=O)[C@@]2(c3ccccc31)[C@H](C(=O)N1CCc3cc(OC)c(OC)cc3C1)[C@H]1C(=O)O[C@H](c3ccccc3)[C@H](c3ccccc3)N1[C@@H]2c1ccc(O)cc1
[1]
  composite z-score: -0.159
[2]
  composite z-score: 0.706
[3]
  composite z-score: -0.0303
[4]
  composite z-score: 0.647
[5]
  composite z-score: 1.28
[6]
  composite z-score: 0.832
[7]
  composite z-score: 1.26
[8]
  z-score: -2.26 (inactive)
[9]
  composite z-score: -0.0345
[10]
  composite z-score: 0.0302

## O=C1N(CCS(=O)(=O)c2ccccc2)c2ccccc2[C@@H]2OC(c3ccc(OCCCO)cc3)=N[C@]12Cc1ccccc1
[1]
  composite z-score: -0.0695
[2]
  composite z-score: 0.437
[3]
  composite z-score: -0.165
[4]
  composite z-score: 0.307
[5]
  composite z-score: 0.849
[6]
  composite z-score: 1.38
[7]
  composite z-score: 1.29
[8]
  z-score: -4.02 (inactive)
[9]
  composite z-score: 0.57
[10]
  composite z-score: -0.156

## COCCOC(=O)N1C(=O)[C@@]2(c3cc(C#CCCO)ccc31)[C@H](c1ccc(O)cc1)N1[C@H](c3ccccc3)[C@H](c3ccccc3)OC(=O)[C@H]1[C@@H]2C(=O)N1CCN(c2ncccn2)CC1
[1]
  composite z-score: -0.788
[2]
  composite z-score: 0.325
[3]
  composite z-score: 0.005
[4]
  composite z-score: 0.792
[5]
  composite z-score: 1.44
[6]
  composite z-score: 1.49
[7]
  composite z-score: 1.24
[8]
  z-score: -0.606 (inactive)
[9]
  composite z-score: 0.437
[10]
  composite z-score: 0.783

## CC(C)NC(=O)[C@@H]1c2ccccc2C(=O)N(C(C)C)[C@H]1c1ccc(CO)cc1
[1]
  composite z-score: 0.473
[2]
  composite z-score: 0.0121
[3]
  composite z-score: -0.0064
[4]
  composite z-score: -0.057
[5]
  composite z-score: -0.78
[6]
  composite z-score: 0.853
[7]
  composite z-score: 1.47
[8]
  z-score: 0.229 (inactive)
[9]
  composite z-score: -0.868
[10]
  composite z-score: -0.236

## CN(C)CCCC[C@@H]1NC(=O)[C@H]2C[C@@H](C(=O)NCCCCCN)[C@@H](c3cccc(OCCO)c3)N2C1=O
[1]
  composite z-score: 1.88
[2]
  composite z-score: 2.19
[3]
  composite z-score: 0.269
[4]
  composite z-score: 0.558
[5]
  composite z-score: 1.12
[6]
  composite z-score: 2.28
[7]
  composite z-score: 1.3
[8]
  z-score: -0.0269 (inactive)
[9]
  composite z-score: 1.75
[10]
  composite z-score: 1.16

## CCCCC(=C=CC[C@H](O)c1cccc(OCCO)c1)C[C@H](O)c1ccccn1
[1]
  composite z-score: -0.37
[2]
  composite z-score: 0.0714
[3]
  composite z-score: -0.112
[4]
  composite z-score: 0.528
[5]
  composite z-score: -0.202
[6]
  composite z-score: 0.163
[7]
  composite z-score: 0.719
[8]
  z-score: -0.692 (inactive)
[9]
  composite z-score: -0.157
[10]
  composite z-score: -0.236

## COCCOC(=O)N1C(=O)[C@@]2(c3cc(C#CC4=CCCCC4)ccc31)[C@H](c1ccc(OCCO)cc1)N1[C@H](c3ccccc3)[C@H](c3ccccc3)OC(=O)[C@H]1[C@@H]2C(=O)N1CCc2cc(OC)c(OC)cc2C1
[1]
  composite z-score: -0.16
[2]
  composite z-score: 0.36
[3]
  composite z-score: -0.0242
[4]
  composite z-score: 0.666
[5]
  composite z-score: 1.43
[6]
  composite z-score: 0.395
[7]
  composite z-score: 1.15
[8]
  z-score: -0.211 (inactive)
[9]
  composite z-score: 0.596
[10]
  composite z-score: -0.0994

## COc1ccc(NN2C(C(O)c3ccc(N(C)C)cc3)C=CC3C(=O)N(C4CCCCC4)C(=O)C32)cc1 (stereo not given)
[1]
  composite z-score: 0.419
[2]
  composite z-score: 0.427
[3]
  composite z-score: 0.157
[4]
  composite z-score: 1.01
[5]
  composite z-score: 1.53
[6]
  composite z-score: 1.05
[7]
  composite z-score: 1.15
[8]
  z-score: 0.613 (inactive)
[9]
  composite z-score: 0.352
[10]
  composite z-score: 0.284

## C[C@H]1C2[C@H](Cc3ccccc3)NC(=O)[C@]23C(=O)NCC(=O)N2CCC[C@H]2C(=O)NC/C=C/CCC/C=C/C3[C@@H]2O[C@]12C (stereo not given in full)
[1]
  composite z-score: -0.106
[2]
  composite z-score: -0.511
[3]
  composite z-score: -0.191
[4]
  composite z-score: -0.261
[5]
  composite z-score: -0.754
[6]
  composite z-score: -0.0754
[7]
  composite z-score: -0.125
[8]
  z-score: -0.111 (inactive)
[9]
  composite z-score: -0.653
[10]
  composite z-score: -0.249

## O=C1O[C@@H](c2ccccc2)[C@@H](c2ccccc2)N2[C@@H](c3ccccc3OCCO)[C@]3(C(=O)Nc4ccc(C#CC5(O)CCCCCC5)cc43)[C@@H](C(=O)N3CCN(c4ncccn4)CC3)[C@H]12
[1]
  composite z-score: -0.002
[2]
  composite z-score: 0.432
[3]
  composite z-score: 0.0182
[4]
  composite z-score: 0.92
[5]
  composite z-score: -0.116
[6]
  composite z-score: 0.893
[7]
  composite z-score: 1.2
[8]
  z-score: -2.4 (inactive)
[9]
  composite z-score: -0.0815
[10]
  composite z-score: -0.137

## CCCCCCc1nc(-c2ccc(-c3ccc(Cl)c(Cl)c3)o2)cc2c1[Si](C(C)C)(C(C)C)O[C@H]2c1ccccc1
[1]
  composite z-score: 0.0771
[2]
  composite z-score: -0.543
[3]
  composite z-score: -0.116
[4]
  composite z-score: -0.379
[5]
  composite z-score: -0.797
[6]
  composite z-score: 0.501
[7]
  composite z-score: -0.412
[8]
  z-score: 0.213 (inactive)
[9]
  composite z-score: -0.265
[10]
  composite z-score: 0.0505

## C=CCC(OC(C)=O)[C@@H]1[C@@H](N(Cc2ccc(-c3cccc(C(F)(F)F)c3)o2)C(=O)c2cccc3ccccc23)c2cc(OCCCO)ccc2N1C(=O)Cc1ccc2ccccc2c1 (stereo not given in full)
[1]
  composite z-score: -0.0817
[2]
  composite z-score: -0.261
[3]
  composite z-score: -0.152
[4]
  composite z-score: 0.2
[5]
  composite z-score: -0.35
[6]
  composite z-score: 0.376
[7]
  composite z-score: 0.109
[8]
  z-score: 0.3 (inactive)
[9]
  composite z-score: 0.214
[10]
  composite z-score: -0.199
